# Measured values taken from PubChem BioAssay (EPA / NIEHS).
# Results filed as inconclusive are left out. Active and inactive are the calls of the source. The calls were made as follows: active = hit-call score of the fitted dose curve at least 0.9, where 1 is the maximum; inconclusive = response in the unintended direction; inactive = score below 0.9.
# Experiments:
# [1] = biological target: human Adenosine Transporter (Adot), SLC29A1 (gene 2030) (UniProt Q99808); test: NVS_TR_hAdoT: NovaScreen (NVS) Transporter Assay for human Adenosine Transporter (Adot) (AID 2283368)
# Method in brief: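 U937-derived membranes, cell-free radioligand binding, filter scintillation 1 h after dosing. 25 uM duplicate screen; hits (e.g. 30% inhibition) run in concentration-response up to 50 uM; loss of signal versus DMSO.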
# [2] = system: guinea pig Dopamine Transporter (DAT), gene 100714898; test: NVS_TR_gDAT: NovaScreen (NVS) Transporter Assay for guinea pig Dopamine Transporter (DAT) (AID 2283369);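 also: active compounds lower bound radioligand signal relative to DMSO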
# Procedure: (§1) NVS_TR_gDAT is a biochemical, single-readout assay that uses extracted gene-proteins from Guinea pig striatal membranes in a tissue-based cell-free assay. Measurements were taken 2 hours after chemical dosing in a 48-well plate.NVS_TR_gDAT is one of one assay component(s) measured or calculated from the NVS_TR_gDAT assay. It is designed to make measurements of radioligand binding, a form of binding reporter, as detected with scintillation counting signals by Filter-based radiodetection technology.Data from the assay component NVS_TR_gDAT was analyzed into 1 assay endpoint. This assay endpoint, NVS_TR_gDAT, was analyzed in the positive analysis fitting direction relative to DMSO as the negative control and baseline of activity. Using a type of binding reporter, loss-of-signal activity can be used to understand changes in the binding as they relate to the gene Slc6a3. Furthermore, this assay endpoint can be referred to as a primary readout, because the performed assay has only produced 1 assay endpoint. To generalize the intended target to other relatable targets, this assay endpoint is annotated to the transporter intended target family, where the subfamily is neurotransmitter transporter.
# Binding assays used specific radioligands (tritiated, iodinated) with non-radioactive competitive displacement ligands in agonist or antagonist protocols (as indicated) and various reference compounds and inhibitors to titrate specific binding to receptors and transporters. Most enzyme assays (CYPs, kinases, phosphatases, proteases, HDACs) used recombinant protein and specific substrates (fluorescence mostly, some colorimetric and radioactive) and inhibitors, followed by a biochemical separation of substrate and product. All assays for the biochemical HTS were initially run in duplicate at a single concentration (10 uM for CYP450 assays and 25 uM for all others). Assay-chemical combinations meeting a pre-defined threshold (e.g., 30% inhibition and other criteria defined below) were then run in singleton concentration-response format with maximum concentration of 20 uM for CYPs and 50 uM for all others. Each assay was run with positive and negative controls, and concurrent controls on every plate. The follow-up (secondary) screen tested active chemical-pairs in concentration series, as well as a few additional assays not tested in the primary screen, some selected negative inactives, and several cases re-run in the concentration series for confirmatory purposes.
# [3] = biological target: Peroxisome proliferator-activated receptor gamma (Homo sapiens) (UniProt P37231); test: NVS_NR_hPPARg: NovaScreen (NVS) Nuclear Receptor Binding Assay for human Peroxisome Proliferator-activated Receptor gamma (PPARg) (AID 2283370)
# Method in brief: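 Cell-free binding to extracted PPARg protein, read by fluorescence polarization 2 h after dosing; loss of signal relative to DMSO baseline marks displacement. Primary screen in duplicate at 25 uM, actives retested in concentration series.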
# [4] = biological target: Glucocorticoid receptor (Homo sapiens) (UniProt P04150); test: NVS_NR_hGR: NovaScreen (NVS) Nuclear Receptor Binding Assay for human Glucocorticoid Receptor (GR) (AID 2283363)
# Method in brief: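 Competitive displacement of a labelled ligand was measured on cell-free receptor preparations after 16 h exposure. Initial testing used 25 uM in duplicate with plate controls; confirmed actives went into concentration series.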
# [5] = biological target: guinea pig Sigma Receptor, Non-selective Binding, SIGMAR1 (gene 100135589) (UniProt Q60492); test: NVS_OR_gSIGMA_NonSelective: NovaScreen (NVS) Nuclear Receptor Binding Assay for guinea pig Sigma Receptor, Non-selective Binding (AID 2283367)
# Method in brief: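 gp brain membr., radioligand displacement, 1 h, filtration + scint. counting; DMSO = baseline; 25 uM x2 primary, conc.-response confirm.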
# [6] = biological target: human Serotonin Transporter (SERT), SLC6A4 (gene 6532) (UniProt P31645); test: NVS_TR_hSERT: NovaScreen (NVS) Transporter Assay for human Serotonin Transporter (SERT) (AID 2283372)
# Method in brief: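 Radioligand binding to native SERT in human platelet membranes, read by filter-based scintillation counting 1 h after dosing. Primary screen in duplicate at 25 uM; actives followed up in concentration series; loss of signal versus DMSO baseline.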
# [7] = biological target: rat Androgen Receptor (AR), Ar (gene 24208) (UniProt P15207); test: NVS_NR_rAR: NovaScreen (NVS) Nuclear Receptor Binding Assay for rat Androgen Receptor (AR) (AID 2283366)
# Method in brief: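 Cell-free radioligand binding on extracts of prostate from testosterone-pretreated rats, read by filter-based scintillation counting 18 h after dosing. Loss of bound signal fitted positively versus DMSO; primary screen in duplicate at 25 uM, actives followed up in concentration series.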
# [8] = system: rat Norepinephrine Transporter (NET), gene 83511; test: NVS_TR_rNET: NovaScreen (NVS) Transporter Assay for rat Norepinephrine Transporter (NET) (AID 2283373)
# Procedure: as §1, with “NVS_TR_rNET” for “NVS_TR_gDAT”, “Rat forebrain” for “Guinea pig striatal”, “1 hour” for “2 hours”, “plate.NVS_TR_rNET” for “plate.NVS_TR_gDAT”, “NVS_TR_rNET,” for “NVS_TR_gDAT,”, “Slc6a2.” for “Slc6a3.”
# Binding assays used specific radioligands (tritiated, iodinated) with non-radioactive competitive displacement ligands in agonist or antagonist protocols (as indicated) and various reference compounds and inhibitors to titrate specific binding to receptors and transporters. Most enzyme assays (CYPs, kinases, phosphatases, proteases, HDACs) used recombinant protein and specific substrates (fluorescence mostly, some colorimetric and radioactive) and inhibitors, followed by a biochemical separation of substrate and product. All assays for the biochemical HTS were initially run in duplicate at a single concentration (10 uM for CYP450 assays and 25 uM for all others). […] Each assay was run with positive and negative controls, and concurrent controls on every plate. […]
# [9] = biological target: Nuclear receptor subfamily 1 group I member 2 (Homo sapiens) (UniProt O75469); test: NVS_NR_hPXR: NovaScreen (NVS) Nuclear Receptor Binding Assay for human Pregnane X Receptor (PXR) (AID 2283365);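 also: a drop in FRET signal versus DMSO baseline means the compound binds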
# Method in brief: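 Cell-free binding assay with extracted human PXR protein, read by TR-FRET 2 h after dosing; loss of signal relative to DMSO baseline indicates binding. Primary screen at 25 uM in duplicate, actives retested in concentration series.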
# Chain of human Serotonin Transporter (SERT), SLC6A4 (gene 6532) (P31645 whole entry, looked up): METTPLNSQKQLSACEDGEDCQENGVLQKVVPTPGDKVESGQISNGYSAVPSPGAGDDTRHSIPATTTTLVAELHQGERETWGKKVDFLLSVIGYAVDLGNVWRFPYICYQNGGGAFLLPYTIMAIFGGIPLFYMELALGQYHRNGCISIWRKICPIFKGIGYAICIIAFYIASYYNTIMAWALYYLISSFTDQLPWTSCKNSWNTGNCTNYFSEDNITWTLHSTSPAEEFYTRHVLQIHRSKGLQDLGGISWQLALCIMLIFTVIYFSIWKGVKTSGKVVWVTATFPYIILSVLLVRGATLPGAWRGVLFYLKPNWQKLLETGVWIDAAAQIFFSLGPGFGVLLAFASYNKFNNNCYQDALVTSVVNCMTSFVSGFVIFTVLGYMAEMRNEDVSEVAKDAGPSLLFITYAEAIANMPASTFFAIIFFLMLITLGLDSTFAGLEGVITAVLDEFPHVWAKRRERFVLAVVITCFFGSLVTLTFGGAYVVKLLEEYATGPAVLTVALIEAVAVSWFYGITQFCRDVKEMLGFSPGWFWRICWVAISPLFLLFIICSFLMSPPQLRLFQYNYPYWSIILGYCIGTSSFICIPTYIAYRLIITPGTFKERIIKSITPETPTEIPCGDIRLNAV
# Chain of Peroxisome proliferator-activated receptor gamma (Homo sapiens) (P37231 whole entry, looked up): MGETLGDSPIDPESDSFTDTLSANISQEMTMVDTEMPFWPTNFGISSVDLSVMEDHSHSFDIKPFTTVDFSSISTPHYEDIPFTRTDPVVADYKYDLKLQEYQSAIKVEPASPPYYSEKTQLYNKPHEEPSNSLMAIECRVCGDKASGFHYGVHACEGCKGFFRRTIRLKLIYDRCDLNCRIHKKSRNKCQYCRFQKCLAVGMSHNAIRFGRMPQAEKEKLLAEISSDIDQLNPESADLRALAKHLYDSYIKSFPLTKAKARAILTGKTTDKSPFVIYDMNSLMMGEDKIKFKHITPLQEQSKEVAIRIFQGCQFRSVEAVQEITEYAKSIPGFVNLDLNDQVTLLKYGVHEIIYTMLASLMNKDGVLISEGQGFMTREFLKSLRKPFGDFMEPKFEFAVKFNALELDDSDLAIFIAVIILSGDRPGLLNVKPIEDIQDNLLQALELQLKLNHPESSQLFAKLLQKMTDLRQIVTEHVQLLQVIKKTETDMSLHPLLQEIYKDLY
# Chain of human Adenosine Transporter (Adot), SLC29A1 (gene 2030) (Q99808 whole entry, looked up): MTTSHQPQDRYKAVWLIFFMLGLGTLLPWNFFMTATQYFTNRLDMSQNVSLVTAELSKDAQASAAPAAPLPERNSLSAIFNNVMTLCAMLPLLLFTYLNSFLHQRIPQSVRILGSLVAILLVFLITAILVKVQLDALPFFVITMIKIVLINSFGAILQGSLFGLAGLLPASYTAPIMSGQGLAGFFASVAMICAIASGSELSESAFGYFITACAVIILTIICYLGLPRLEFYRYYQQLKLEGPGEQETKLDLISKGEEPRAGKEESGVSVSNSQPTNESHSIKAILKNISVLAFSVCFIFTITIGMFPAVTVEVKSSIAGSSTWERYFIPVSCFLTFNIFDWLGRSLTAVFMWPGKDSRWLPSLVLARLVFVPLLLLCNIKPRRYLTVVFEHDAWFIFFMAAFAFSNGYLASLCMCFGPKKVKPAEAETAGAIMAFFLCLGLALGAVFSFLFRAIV
# Chain of guinea pig Sigma Receptor, Non-selective Binding, SIGMAR1 (gene 100135589) (Q60492 whole entry, looked up): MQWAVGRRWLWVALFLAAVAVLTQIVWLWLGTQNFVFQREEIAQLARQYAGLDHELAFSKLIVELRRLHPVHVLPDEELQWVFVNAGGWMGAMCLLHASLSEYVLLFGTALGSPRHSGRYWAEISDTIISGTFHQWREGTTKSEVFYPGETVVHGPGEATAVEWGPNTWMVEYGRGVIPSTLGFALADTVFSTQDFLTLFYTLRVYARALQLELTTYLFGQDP
# Chain of rat Androgen Receptor (AR), Ar (gene 24208) (P15207 whole entry, looked up): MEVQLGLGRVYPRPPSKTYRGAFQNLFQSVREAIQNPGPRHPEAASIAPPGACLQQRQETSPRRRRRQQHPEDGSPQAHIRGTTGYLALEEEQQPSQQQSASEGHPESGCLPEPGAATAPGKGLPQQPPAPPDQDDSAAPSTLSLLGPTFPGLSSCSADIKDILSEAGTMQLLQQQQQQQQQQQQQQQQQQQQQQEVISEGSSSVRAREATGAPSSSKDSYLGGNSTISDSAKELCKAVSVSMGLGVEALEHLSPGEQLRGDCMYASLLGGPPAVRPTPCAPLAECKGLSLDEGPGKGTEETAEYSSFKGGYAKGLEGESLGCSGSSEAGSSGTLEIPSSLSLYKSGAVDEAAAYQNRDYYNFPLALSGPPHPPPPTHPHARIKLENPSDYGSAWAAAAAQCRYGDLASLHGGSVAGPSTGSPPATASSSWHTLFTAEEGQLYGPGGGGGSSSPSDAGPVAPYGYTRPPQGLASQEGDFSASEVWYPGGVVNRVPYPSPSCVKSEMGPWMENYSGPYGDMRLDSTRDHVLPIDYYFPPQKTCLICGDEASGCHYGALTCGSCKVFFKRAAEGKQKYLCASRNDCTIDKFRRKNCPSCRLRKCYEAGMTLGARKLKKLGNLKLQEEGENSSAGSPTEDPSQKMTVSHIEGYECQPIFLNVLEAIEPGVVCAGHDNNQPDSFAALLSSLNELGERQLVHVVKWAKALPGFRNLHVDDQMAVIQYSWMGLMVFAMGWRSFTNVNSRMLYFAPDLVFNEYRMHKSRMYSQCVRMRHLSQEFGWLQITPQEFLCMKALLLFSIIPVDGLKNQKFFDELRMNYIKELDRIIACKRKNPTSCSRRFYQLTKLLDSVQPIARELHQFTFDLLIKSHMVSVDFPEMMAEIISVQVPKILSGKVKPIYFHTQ
# Chain of Glucocorticoid receptor (Homo sapiens) (P04150 whole entry, looked up): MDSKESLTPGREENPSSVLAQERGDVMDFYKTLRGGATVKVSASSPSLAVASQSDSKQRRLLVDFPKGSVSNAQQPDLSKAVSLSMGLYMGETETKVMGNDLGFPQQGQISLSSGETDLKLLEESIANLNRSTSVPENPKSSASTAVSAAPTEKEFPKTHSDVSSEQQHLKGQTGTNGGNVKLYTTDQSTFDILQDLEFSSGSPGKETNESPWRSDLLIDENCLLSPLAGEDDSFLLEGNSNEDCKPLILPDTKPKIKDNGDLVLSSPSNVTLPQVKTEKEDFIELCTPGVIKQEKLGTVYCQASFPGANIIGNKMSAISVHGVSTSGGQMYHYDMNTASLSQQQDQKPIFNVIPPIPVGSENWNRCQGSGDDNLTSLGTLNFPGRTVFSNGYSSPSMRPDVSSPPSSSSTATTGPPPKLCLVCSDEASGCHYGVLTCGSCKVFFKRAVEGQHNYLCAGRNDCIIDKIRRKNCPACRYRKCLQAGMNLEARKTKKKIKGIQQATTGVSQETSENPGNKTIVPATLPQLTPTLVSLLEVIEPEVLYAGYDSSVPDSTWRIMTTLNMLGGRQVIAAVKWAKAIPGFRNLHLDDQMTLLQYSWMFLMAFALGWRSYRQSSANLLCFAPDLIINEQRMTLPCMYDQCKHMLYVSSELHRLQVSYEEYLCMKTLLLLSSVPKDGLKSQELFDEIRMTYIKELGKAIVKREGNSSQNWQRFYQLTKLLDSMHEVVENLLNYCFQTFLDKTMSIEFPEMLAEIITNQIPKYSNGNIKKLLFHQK
# Chain of Nuclear receptor subfamily 1 group I member 2 (Homo sapiens) (O75469 whole entry, looked up): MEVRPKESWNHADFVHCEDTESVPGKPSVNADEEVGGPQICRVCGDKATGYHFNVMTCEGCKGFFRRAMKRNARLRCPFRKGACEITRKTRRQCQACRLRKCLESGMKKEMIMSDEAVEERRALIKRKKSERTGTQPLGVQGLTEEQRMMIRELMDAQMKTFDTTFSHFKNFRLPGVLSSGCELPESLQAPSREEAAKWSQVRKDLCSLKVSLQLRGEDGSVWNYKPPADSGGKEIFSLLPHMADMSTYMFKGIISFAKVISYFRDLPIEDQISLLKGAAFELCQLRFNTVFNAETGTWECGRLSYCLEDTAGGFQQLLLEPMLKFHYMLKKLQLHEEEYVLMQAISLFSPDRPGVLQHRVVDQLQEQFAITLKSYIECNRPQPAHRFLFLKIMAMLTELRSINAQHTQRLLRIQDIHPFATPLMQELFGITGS
smiles,measurement,setting,value
CCCOCC(=Nc1ccc(Cl)cc1C(F)(F)F)n1ccnc1,AC50,[1],25 µM (active)
same,outcome,[2],inactive
COc1ccc(C(=CC(=O)N2CCOCC2)c2ccc(Cl)cc2)cc1OC,AC50,[1],9.48 µM (active)
C=C(C)[C@H]1Cc2c(ccc3c2O[C@@H]2COc4cc(OC)c(OC)cc4[C@@H]2C3=O)O1,outcome,[2],inactive
CC(=NC#N)N(C)Cc1ccc(Cl)nc1,outcome,[3],inactive
CCOP(=S)(OCC)SCCSCC,outcome,[4],inactive
same,outcome,[3],inactive
CCc1cccc(C)c1N(C(=O)CCl)C(C)COC (configuration not stated),outcome,[5],inactive
same,outcome,[3],inactive
COP(=O)(NC(C)=O)SC (configuration not stated),AC50,[4],1.66 µM (active)
same,outcome,[3],inactive
CCOP(=S)(OCC)OC(Cl)C(Cl)(Cl)Cl (configuration not stated),outcome,[3],inactive
C[N+]1(C)CCCCC1,outcome,[6],inactive
O=C(O)c1cc(Oc2ccc(C(F)(F)F)cc2Cl)ccc1[N+](=O)[O-],AC50,[3],9.58 µM (active)
CC(C)=CC1C(C(=O)OCN2C(=O)C3=C(CCCC3)C2=O)C1(C)C (configuration not stated),AC50,[1],25 µM (active)
same,outcome,[2],inactive
same,outcome,[6],inactive
CC(C)[C@H](C(=O)O[C@H](C#N)c1cccc(Oc2ccccc2)c1)c1ccc(Cl)cc1,outcome,[3],inactive
CC(COc1ccc(Oc2ccccc2)cc1)Oc1ccccn1 (configuration not stated),outcome,[7],inactive
same,outcome,[3],inactive
Nc1c(Cl)cc([N+](=O)[O-])cc1Cl,outcome,[2],inactive
same,outcome,[3],inactive
same,outcome,[6],inactive
CC1(C(=O)Nc2ccc(O)c(Cl)c2Cl)CCCCC1,AC50,[2],3.33 µM (active)
CCC(=O)Nc1ccc(Cl)c(Cl)c1,AC50,[5],9.51 µM (active)
same,AC50,[8],4.96 µM (active)
CC[C@H](C)[C@H]1O[C@]2(C=C[C@@H]1C)C[C@@H]1C[C@@H](C/C=C(\C)[C@@H](O[C@H]3C[C@H](OC)[C@@H](O[C@H]4C[C@H](OC)[C@@H](NC)[C@H](C)O4)[C@H](C)O3)[C@@H](C)/C=C/C=C3\CO[C@@H]4[C@H](O)C(C)=C[C@@H](C(=O)O1)[C@]34O)O2,AC50,[9],6.81 µM (active)
same,outcome,[8],inactive
CCCCOC(=O)c1ccccc1C(=O)O,outcome,[7],inactive
same,outcome,[2],inactive
same,outcome,[3],inactive
O=[N+]([O-])c1cc(C(F)(F)F)c(Cl)c([N+](=O)[O-])c1Nc1ncc(C(F)(F)F)cc1Cl,AC50,[3],0.319 µM (active)
CCC(=NOC/C=C/Cl)C1=C(O)CC(C2CCOCC2)CC1=O (configuration not stated),outcome,[3],inactive
C#CCC1=C(C)C(OC(=O)C2C(C=C(C)C)C2(C)C)CC1=O (configuration not stated),AC50,[2],9.21 µM (active)
CCc1cccc(CC)c1N(COC)C(=O)CCl,AC50,[3],21.2 µM (active)
Cc1cc(C2CC2)nc(Nc2ccccc2)n1,AC50,[8],5.69 µM (active)
CCOP(=O)(NC(C)C)Oc1ccc(SC)c(C)c1 (configuration not stated),outcome,[3],inactive
